The results in this text go back to PubChem BioAssay (EPA / NIEHS).

Active and inactive are the calls of the source. Rule for the calls: active = hit-call score of the fitted dose curve at least 0.9, where 1 is the maximum; inactive = score below 0.9.

This assay is described as follows: ATG_PBREM_CIS: Attagene CIS-FACTORIAL HepG2 Assay for human Phenobarbital-responsive Enhancer Module (PBREM) (AID 2282955). The note with it: HepG2 PBREM cis-reporter, Attagene multiplexed transcription; actives raise or lower the signal. Put shortly:
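Reporter mRNA read by RT-PCR, 6-FAM primer extension, HpaI digestion and capillary electrophoresis. Transfected HepG2 cells, 24 h compound exposure. Gain or loss of signal fitted bidirectionally relative to DMSO baseline.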
As for `O=c1cc(-c2ccccc2)oc2ccc3ccccc3c12`, the result was inactive. As usually defined, the AC50 is the concentration giving half of the maximal activity seen. Turning to `O=C(Nc1ccc(Cl)c(Cl)c1)c1cc(Cl)cc(Cl)c1O`, the AC50 is 1.35 µM (active).

For the compound `c1ccc2c(c1)CCC2`, the result was inactive. As for `O=C1Cc2ccccc2N1c1c(Cl)cccc1Cl`, the AC50 was 1.23 µM (active). On the same count and under the same terms, to `Clc1ccc(Nc2nnc(Cc3ccncc3)c3ccccc23)cc1` belongs 8.51 µM (active). For `Brc1cc(Br)c(Oc2c(Br)cc(Br)c(Br)c2Br)cc1Br`, the result was inactive.

For `C=CC(=O)OCCC(F)(F)C(F)(F)C(F)(F)C(F)(F)C(F)(F)C(F)(F)F`, the result was inactive.

As to `O=C(C=C(O)C(F)(F)F)C(F)(F)F`, the outcome was inactive.

With `Nc1cc(Cl)c(-c2cc(Cl)c(N)cc2Cl)cc1Cl`, the result was inactive. Still for that read-out and setting: to `CCC(=O)C=Cc1ccc(OC)cc1` belongs “inactive”; to `COC(O)c1ccccc1` (stereo not drawn), “inactive”. Still for that read-out and setting: to `CC1CCC(C(=O)O)CC1` (stereo not drawn) belongs “inactive”. On the same count and under the same terms, to `CC1CNCC(C)O1` (stereo not drawn) belongs “inactive”.

For the compound `Cc1ccc(N=Nc2c(O)ccc3ccccc23)c(C)c1`, the result was inactive. Same read-out and setting: to `Nc1ccc(O)c(C(=O)O)c1` belongs “inactive”; to `Cc1[nH]nc2c1N=C(c1ccccc1Cl)c1cc([N+](=O)[O-])ccc1N2`, “inactive”; to `O=C(O)C(=O)O`, “inactive”.

Turning to `CCc1cccc(CC)c1N(COC)C(=O)CS(=O)(=O)O`, the AC50 was 8.56 µM (active). As to `Clc1ccc2c(Cl)ccnc2c1`, the result was inactive. Same read-out and setting: to `COC1=CC(=O)C[C@@H](C)[C@]12Oc1c(Cl)c(OC)cc(OC)c1C2=O` belongs “inactive”. Regarding `O=C(Nc1cccc([N+](=O)[O-])c1)c1cc2ccccc2cc1O`, the AC50 is 3.64 µM (active). On to `CCc1cccc(CC)c1NC(=O)C(=O)O`, for which the outcome was inactive. Still for that read-out and setting: to `O=CC(F)(F)C(F)(F)C(F)(F)F` belongs “inactive”.
